Experimental data taken from PubChem BioAssay AID1259240 (Keith Lab, Institute of Cancer Science, University of …, 2017).
The source made the active and inactive calls. No stated cut-off is given here; in the data, active means fold change mostly below about -2 (no sharp cut-off); inactive means mostly above about -1.8.

Test: modulation of TERT promoter-driven luciferase – cell-based, luciferase reporter, human, primary screen (AID 1259240)
Conditions: A2780 TERT promoter luciferase reporter, 16 h; at 20 µM, fold versus average of vehicle-only wells

Structure (SMILES) | fold change
O=c1oc2cc(O)ccc2cc1S(=O)(=O)c1ccccc1 | -1.16 (inactive)
O=C(CC1(O)C(=O)Nc2ccccc21)c1cc2ccccc2o1 (stereo not given) | 1.08 (inactive)
CC1CCN(S(=O)(=O)c2ccc3c(c2)N(CC(=O)NCCN2CCCC2)C(=O)CO3)CC1 | -1.01 (inactive)
COc1ccccc1-c1nc2s/c(=C3\C(=O)N(CC(=O)O)c4ccccc43)c(=O)n2n1 | 1.16 (inactive)
CCOC(=O)Cn1c(=O)oc2cc(S(=O)(=O)NCc3ccccn3)ccc21 | 1.36 (inactive)
CC(C)Cc1cc(C(=O)Nc2cnn(Cc3ccc(F)cc3)c2)no1 | -1.44 (inactive)
Cn1c2ccccc2c2cnn(CC(=O)N3CCN(C4CCCCC4)CC3)c(=O)c21 | -1.05 (inactive)
CCc1nccn1S(=O)(=O)c1ccc(OC)c(OC)c1 | -2.54 (active)
Cc1ccc2c(c1)/C(=c1/sc3n(c1=O)CN(c1ccc(Cl)cc1)CN=3)C(=O)N2 | -1.65 (inactive)
Cc1ccc(-c2cc(N)n(S(=O)(=O)c3cccc([N+](=O)[O-])c3)n2)cc1 | 1.05 (inactive)
CCCCNC(=O)c1ccc(CNc2c(NC3CCCC3)c(=O)c2=O)cc1 | 1.11 (inactive)
COC(=O)c1ccc(CSc2nc(-c3ccco3)nc3c2c(=O)n(C)c(=O)n3C)o1 | -1.08 (inactive)
Cc1nc(SCC(=O)NCC2CCCO2)c2c(=O)n(C)c(=O)n(C)c2n1 (stereo not given) | 1.01 (inactive)
CCCC1=NN(C(=O)CSCc2ccccc2Cl)C(O)(C(F)(F)F)C1 (stereo not given) | -2.03 (active)
CC1CCCN(S(=O)(=O)c2cccc(-c3cn4cccnc4n3)c2)C1 (stereo not given) | -1.53 (inactive)
Cn1c(=O)c2c(SCC(=O)N3CCCc4ccccc43)nc(-c3ccco3)nc2n(C)c1=O | 1.45 (inactive)
Cn1c(CC(=O)NC(C)(C)CO)c(Sc2ccccc2)c2ccccc21 | -2.11 (active)
O=C(CSc1nc(-c2ccco2)cc(C(F)(F)F)n1)NCC1CCCO1 (stereo not given) | -1.44 (inactive)
Cc1ccc(Cl)cc1N1C(=O)Nc2ccccc2N1O | -1.07 (inactive)
COc1ccc(-c2n[nH]c3c2C(c2ccccc2)NC3=O)cc1 (stereo not given) | -1.24 (inactive)

Structure (SMILES) | fold change
CC(C)c1ccc(NC(=O)Nc2ccc3snnc3c2)cc1 | -1.62 (inactive)
O=C(Cn1nc(C(F)F)cc1C1CC1)N1CCCC1 | 1.2 (inactive)
O=C(CSc1nc(-c2ccco2)cc(C(F)(F)F)n1)N1CCOCC1 | -2.11 (active)
Cn1c(=O)oc2cc(S(=O)(=O)N3CCC(C(=O)Nc4nccs4)CC3)ccc21 | 1.31 (inactive)
Brc1ccc2c(c1)CN(Cc1ccc3c(c1)OCO3)CO2 | -1.55 (inactive)
OC(c1ccccc1)c1nn(CN2CCOCC2)c(=S)n1-c1ccccc1 (stereo not given) | -3.71 (active)
CCOC(=O)C1=C(CS(=O)(=O)c2ccc(C)c(C)c2)NC(=O)NC1c1ccc(Cl)cc1 (stereo not given) | 1.11 (inactive)
Cc1ccc(-n2c(C)cc(/C=C3/SC(=S)N(CC(=O)O)C3=O)c2C)cc1 | -5.22 (active)
COc1ccccc1C(=O)[C@H]1C(=O)N[C@@]2(C)C[C@@H]1c1cccc(OC)c1O2 | -1.16 (inactive)
CCNc1nc(NCC)nc(C(=O)OCCO)n1 | 1.24 (inactive)
O=C(O)CN1C(=O)/C(=C\c2cn(Cc3ccc(F)cc3)c3ccccc23)SC1=S | -1.28 (inactive)
CCc1nc2c(cnn2-c2ccc(F)cc2)c(=O)n1-c1ccc(OC)c(Cl)c1 | 1.04 (inactive)
CN(CC(=O)NCC1CCCO1)S(=O)(=O)c1ccc2c(c1)c(=O)n(C)c(=O)n2C (stereo not given) | 1.06 (inactive)
Cc1c(NC(=O)Nc2cccc(C#N)c2)c(=O)n(-c2ccccc2)n1C | -1.39 (inactive)
Cc1nc2c3ccccc3n3c(CCCC(=O)NCc4ccccn4)nnc3n2n1 | -1.25 (inactive)
COc1cc(NC(=O)C2CCCN(S(=O)(=O)c3ccc4c(c3)oc(=O)n4C)C2)cc(OC)c1 (stereo not given) | 1.09 (inactive)
Cc1ccc(N2C(=O)c3n[nH]c(C)c3C2c2ccccc2F)cc1 (stereo not given) | 1.63 (inactive)
Cc1c(NC(=O)C2CC(c3ccc(F)cc3)=NO2)c(=O)n(-c2ccccc2)n1C (stereo not given) | 1.46 (inactive)
CCN1C(=O)N(CC)C2C1N(C(C)=O)C(=O)N2C(C)=O (stereo not given) | -1.76 (inactive)
O=C(NC1CCCC1)C1CCC(CNS(=O)(=O)c2cccc3nsnc23)CC1 (stereo not given) | -1.64 (inactive)
